NR3A LBD binder: NR3A (human) ligand-binding domain modulation | 340,000 tested, 2.5% active | Tm shift relative to glycine control, % at 25 µM | NR3A LBD differential scanning fluorimetry, Tm shift; 0% = protein alone, 100% = glycine-bound protein | AID 1259313;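 active means melting temperature shift of at least 10% of the positive control shift, at one fixed dose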
Gli-Sufu block: antagonists of Gli-Sufu signaling; 340,000 tested, 0.74% active; Sufu-KO-LIGHT fibroblasts, Gli luciferase reporter luminescence; inhibition, % at 5 µM;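 active means inhibition above about 55%, limit read from the data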;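 further: 0% = DMSO-treated cells and 100% = wells with medium but no cells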
MPTP block: blocks calcium-induced mitochondrial swelling; isolated mouse mitochondria, Ca2+ swelling absorbance, 30 min; inhibition, % at 10 µM; 360,000 tested, 1.4% active;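 active means inhibition of 50% or more, scaled per plate between neutral and stimulator controls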;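 further: 0% = DMSO wells given calcium and 100% = 1 mM EGTA wells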
Mdm2 MdmX PPI: inhibitors of human Mdm2/MdmX interaction. inhibition, % at 8 µM. 330,000 tested, 3% active. AID 485346. O15151+Q00987. SaOS-2 split-luciferase Mdm2/MdmX complementation, luminescence;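 active means inhibition of at least 50% at 8 µM in the primary screen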
Beta apoptosis: blocks beta cell apoptosis | INS-1E cytokine-induced death, ATP luminescence, 48 h; percent of positive-control rescue, neutral wells zero | protection from apoptosis, % (no concentration beside the values) | 300,000 tested, 0.8% active;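 active means Every replicate reaches about 75%, or at least half do and their mean reaches it too, limit read from the data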;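 further: 0% = cytokine-treated negative control wells and 100% = positive control rescue; higher means more ATP so stronger rescue from cytokine killing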
CSC inhib: cancer stem cell inhibition | cancer stem cell-like cells viability, luminescence | inhibition, % at 7.5 µM | 300,000 tested, 1.1% active | AID 2717; in the data active means inhibition above about 75%; tested in HMLE shEcad cells
Mdm2-MdmX conf: confirmation of human Mdm2/MdmX interaction inhibitors | inhibition, % at 8 µM | shares compounds with Mdm2 MdmX PPI | 10,000 tested, 55% active | Mdm2-MdmX binding, luminescent assay; in the data active means inhibition above about 40%
FLuc counter: full-length luciferase inhibition in Mdm2/MdmX counter-screen | shares compounds with Mdm2 MdmX PPI | SaOS-2 full-length luciferase counterscreen, luminescence | inhibition, % at 8 µM | 6,200 tested, 77% active;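 active means mean inhibition at 8 µM reaching about 37%, which flags the compound as non-specific, limit read from the data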;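 further: p53-null SaOS-2 cells with luciferase driven by a doxycycline-inducible promoter; compound on cells about two nights before reading with doxycycline added after day one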
* = called active by the depositor; . = not tested or not shown. Compounds with a hit are over-represented: about 6.6% of the library has one in this group of screens.

SMILES	NR3A LBD binder	Gli-Sufu block	MPTP block	Mdm2 MdmX PPI	Beta apoptosis	CSC inhib	Mdm2-MdmX conf	FLuc counter
CCc1cc(-c2[nH]ncc2-c2ccc3c(c2)OCO3)c(O)cc1O	24*	-2	5	78*	-10	56	73*	38*
C/C(=N\NC(=O)c1ccccc1O)c1ccc(NC(=O)Cc2ccccc2)cc1	-7	-8	0	51*	23	-5	20	.
COc1ccc(-c2nc(NC(=O)c3c(C)noc3C)sc2C)cc1	-1	13	-2	13	.	.	.	.
COc1ccc(/C=N/NC(=O)c2csc(-n3nc(C)cc3C(F)(F)F)n2)cc1	-1	-8	1	50*	1	54	48*	70*
Cc1ccc(NC(=S)N=Nc2c(O)[nH]c3ccccc23)cc1	0	-61	1	65*	.	53	52*	67*
C=CS(=O)(=O)c1ccc(Oc2ccc(S(=O)(=O)C=C)cc2)cc1	-2	6	26	100*	106*	-10	100*	1
CCOc1cccc2sc(N(CCCN(C)C)C(=O)c3ccc(C(=O)c4ccccc4)cc3)nc12	1	29	-2	51*	6	3	34	.
C/C(=N\NC(=O)c1c(Br)cnn1C)c1ccc(NC(=O)c2ccc(F)cc2)cc1	0	-13	1	67*	0	4	-38	.
CCN1CCc2c(C#N)c(N3CCCCC3)nc(N3CCOCC3)c2C1	2	5	0	4	0	5	.	.
O=C(O)CCC(=O)Nc1ccc(-c2csc(Nc3cccc4ccccc34)n2)cc1	0	2	1	-17	-1	-8	.	.
O=[N+]([O-])c1ccc2nc(-c3cccnc3)[nH]c2c1	1	-13	-1	-25	7	10	.	.
NC(c1ccc(F)c(F)c1)c1nc(-c2cc(F)cc(F)c2)cs1 (stereo unspecified)	.	.	0	.	.	.	.	.
O=C(Nc1nnc(-c2ccccc2SCc2ccccc2F)s1)Nc1ccccc1F	2	-17	3	79*	25	9	66*	101*
CCN1CCN(CCCNC(=O)c2ccc(/C=C3/Oc4ccccc4N(Cc4cccc(C)c4)C3=O)cc2)CC1	-5	28	-2	100*	27	-4	33	.
C=CC(=O)Nc1ccc(Nc2nc(NC3CCC(N(C)C)CC3)nc3c2ncn3C(C)C)cc1 (stereo unspecified)	0	52	-1	96*	43	.	100*	52*
CC(C)[C@H](NC(=O)N1c2ccccc2NC(=O)[C@@H]1C(C)C)C(=O)N[C@@H](Cc1c[nH]c2ccccc12)C(=O)O	-1	2	0	16	0	-5	.	.
O=C1COc2ccc(S(=O)(=O)N3CCC(C(=O)NCc4ccc(F)cc4)CC3)cc2N1	4	1	-2	-5	.	.	.	.
CC(C)(C)NC(=S)NCc1ccncc1	-8	13	-1	-6	-3	5	.	.
O=C(CSCC(=O)Nc1ccccc1)N/N=C/c1c(O)ccc2ccccc12	9	7	2	79*	-11	58	72*	28
O=C1c2cccc(OCC(=O)N3CCCc4ccccc43)c2CCN1Cc1ccc(Br)cc1	3	7	2	41	7	52	.	.
COc1ccc(-n2ncc3c(N4CCN(c5cccc(C)c5C)CC4)ncnc32)cc1	2	4	1	77*	15	-5	21	.
COC(=O)c1cn(C(=O)c2ccc(C)cc2C)c2ccccc12	3	-4	-1	61*	28	62	53*	56*
O=C(Nc1cccc(NC(=O)c2cc([N+](=O)[O-])ccc2Cl)n1)c1cc([N+](=O)[O-])ccc1Cl	1	2	8	96*	104*	67	96*	50*
COc1ccc(OC)c(C2=CC(=O)C[C@H](c3ccc4c(c3)OCO4)C2)c1	-5	-6	0	46	2	44	.	.
N#CCC(=O)Nc1ccc(C(=O)OCC(=O)C23CC4CC(CC(C4)C2)C3)cc1	2	-8	-1	-1	0	-7	.	.
CCOC(=O)c1c(C)n(C)c2ccc(OCC(O)CNC(CC)CO)cc12 (stereo unspecified)	2	1	-4	-23	7	-5	.	.
